± gives the standard deviation of the averaged measurements. Whole data set: some 25,000 sequences, median “ln(normalized median fluorescence intensity)” near 7.9, cut for the highest 2% near 11. The sample as a whole holds a higher share of the highest values than the screen did.

The test deals with PfAP2-I AP2 domain 3 (GST-tagged). As to the kind of experiment: gcPBM binding intensity (ln(normalized median fluorescence intensity)); higher = stronger DNA binding. In outline: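 GST-fused DNA-binding domains of P. falciparum, expressed in E. coli, were applied at about 25 μg on average for 1 h to an Agilent 4 × 180k array of primer-extended double-stranded 36-bp intergenic genomic probes and negative controls. Binding intensity is the highest Masliner-normalised natural-log median intensity across replicate spots of either probe orientation, measured with Alexa488 anti-GST antibody and a 488 nm scan.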
Turning to “ATTAATATATAACGTGCACACACACCGTTACGTATG [CACACA_site8543]”, the “gcPBM binding intensity (ln)” value came to 10.3 ± 0.35.
Then “TTTAATCATATGTTATATAATAAGCCCCCCCCCCAA [CACACA_negctrl_site486]”, with 11.1 ± 0.63; and “TAAATAATTTATAAGTGTACTATTATTGCACGAATA [XGTACX_site7715]”, with 11.1 ± 0.57; and “GTTAATCACCATGTGGTGCATATAAGGGCATATTAT [GTGCAC_site9748]”, with 11 ± 0.55.
Turning to “TGCAGTCTGGAGAAAAGTACATAGTATCTGGTAGCT [XGTACX_site2547]”, the “gcPBM binding intensity (ln)” value is 7.87 ± 0.66.
As to “CATATATATTTTATATGTACATATATATTTTATATA [XGTACX_site8665]”, the “gcPBM binding intensity (ln)” value worked out at 7.59 ± 0.15.
Then “TTTTATTTTTTTAAATGTACACATATTAATGTAAGG [XGTACX_site319]”, with 7.92 ± 0.3; and “ATACAATTTATTTTAACACACGAATGAATTGATTAT [CACACA_site4160]”, with 7.76 ± 0.63.
“TATTAAATATATATTACATGCAAAAAAAAAAAACAA [TGCATGCA_site705]”: the “gcPBM binding intensity (ln)” value amounted to 7.97 ± 0.52.
Consider “TATATATATATATGTGCACACATAAAGATATTATTT [CACACA_site3734]”, for which the “gcPBM binding intensity (ln)” value is 10.18 ± 0.021.
Turning to “TTTTGAATTAAACAAGCATGCTTTATTTACTTCTTA [TGCATGCA_site289]”, the “gcPBM binding intensity (ln)” value was determined as 7.59 ± 0.86.
With “ATTAATGATTTTTGTTGTACATTATTAATTTACATT [XGTACX_site544]”, the “gcPBM binding intensity (ln)” value is 7.83 ± 0.46.
For TTTATAAAGGGAAAGGTGCAAAAGGTGAAAGTTTTA, the “gcPBM binding intensity (ln)” value came to 10.9 ± 0.44.
Regarding “CATATATATCGTAATGCACACATGTAATTTCATAAT [CACACA_site811]”, the “gcPBM binding intensity (ln)” value is 11 ± 0.92.
Then “AAAATAAATAAAAAAAGTACATATATAATTTATAAA [XGTACX_site2411]”, with 7.75 ± 0.39; and “AATATATGTTTAATTTCACACACAAATATACATTTT [CACACA_site9385]”, with 7.69 ± 0.65.
Then “TATATATATTAAAAAGTGCATTATTCATATTATATA [GTGCAC_site9400]”, with 11.1 ± 0.73; and “TTTTTTTTTTTTAATGCACACAATATATAATATGTA [CACACA_site3694]”, with 11.2 ± 0.4.
As for “ATATATTATATTATATGTACTTAAAAAAGTGCAAAG [XGTACX_site318]”, the figure is 8.485 ± 0.035; as for ATATATTTTTATATAGTGCAAGTAATAAAAAGGAAT, 10.04 ± 0.099; as for AAAAACAAACTGTGCATGCACCAAAAAAAAAAAAAA, 10.4 ± 0.35.
Consider “AATACACATAATACATGTACTCACATTGTTATAACA [XGTACX_site4129]”, for which the “gcPBM binding intensity (ln)” value was 8.04 ± 0.53.
As for “AAATTTATGTGTGCCTGTACATATCAAAGATTTAAG [XGTACX_site8547]”, the figure is 7.93 ± 0.34; as for “ACCTTATAAAAAAAAAGTACATATATAAATAATAAA [XGTACX_site4338]”, 8.29 ± 0.13.
As to “TAGCTTATTAATATCATACACACATAGATATATTTA [CACACA_site3105]”, the “gcPBM binding intensity (ln)” value came to 7.5 ± 0.54.
In the case of “TATTTTACATCTTCTCACATTTTATCACTTTTTAAA [CACACA_negctrl_site330]”, the “gcPBM binding intensity (ln)” value came to 8.08 ± 0.45.
As for “ATATTTATTTATATGTGTACTTATGTTTATATAAAA [XGTACX_site4250]”, the figure is 8.02 ± 0.21; as for “TAATATATGTATTGCACACCTATAACCATTATTTCT [CACACA_site1498]”, 10.2 ± 0.38.
Regarding “TTATAATTTTTGAGCACACACAAGCATATATATATA [CACACA_site1798]”, the “gcPBM binding intensity (ln)” value was 9.475 ± 0.049.
Then “AATAAATATAGGAATACACACAATATAAATGTATTG [CACACA_site3366]”, with 7.5 ± 0.62.
For “TATTCGTGCAATAGTAGTACACTTATAAATTATTCT [XGTACX_site4899]”, the “gcPBM binding intensity (ln)” value worked out at 10.7 ± 0.61.
For the sequence “TAAATGCACATATACACACACCCAATTTTAAGTTTT [CACACA_site7428]”, the “gcPBM binding intensity (ln)” value was found to be 9.31 ± 0.3.
For “TTCAATAGTAAGTATACACACATATATATATATAAA [CACACA_site2687]”, the “gcPBM binding intensity (ln)” value was found to be 7.82 ± 0.47.
As for TAATATAATATATAGGTGCAATATTAACAAAAATTT, the figure is 11 ± 0.44.
As for “TTATTAAATTTTTTTTGTACTTATATATATATATAT [XGTACX_site2443]”, the “gcPBM binding intensity (ln)” value worked out at 9.23 ± 0.18.
Then AATTAATGGCTAAAGGTGCACAATATATATATTACA, with 11.3 ± 0.19; and TTATAAAAGACAAAAGTGCATATATACATATGTATA, with 9.49 ± 0.21; and AGTAGATTTTTATTAGTGCATTTTATACTACAAAAA, with 9.71 ± 0.24.
As for “CTATATTTCGTTGGACGTACAAATGTGATAATTAGG [XGTACX_site3232]”, the “gcPBM binding intensity (ln)” value is 8.06 ± 0.46.
As for ATTTTAAAAAGGATAGTGCAAATGTTAAAATAGGAC, the figure is 10.6 ± 0.3.
On to “AAAAATAGGAACCAATATCCAACGTGACTTTATAAT [CACACA_negctrl_site1011]”, for which the “gcPBM binding intensity (ln)” value was determined as 7.68 ± 0.81.
Then TTTTTATTTTCATATGTGCACTTATATATATATATA, with 10.82 ± 0.099; and ACCCATTTTAATTTAGTGCACATTTTACCTTTATAC, with 11.4 ± 0.35.
As for TATATATATATAATAGTGCATAAATAAATATATAAA, the figure is 11.2 ± 0.45; as for TATATATATATATATGTGCACATATTTATATGTTTT, 9.85 ± 0.22.
Turning to “TATATACCACATTGTTGTACGACACATTTACATTTT [XGTACX_site8370]”, the “gcPBM binding intensity (ln)” value was found to be 8.21 ± 0.57.
Then “TCTTATTTAAAAATAGCACACATTATATATATATAT [CACACA_site8916]”, with 9.44 ± 0.26.
